PLK1 PBD inh – blocks phosphopeptide binding to human PLK1 polo-box domain. 360,000 tested, 2.8% active. Potency, µM, inactives show max response, negative = inhibition, most hits filed as inhibitors. Plk1 PBD binding of FITC phosphopeptide, fluorescence polarization; also: series mostly up to about 57 µM; % is scaled to controls: 0 for no effect and ±100 for the full control effect; nearly all actives have a fitted effect of over 65% in size
BAZ2B inh – blocks human BAZ2B; 360,000 tested, 4.4% active; AID 504333; Potency, µM (titrated, usually from 114 µM), without a hit: top-dose activity change, negative = inhibition, hits mostly inhibitors; AlphaScreen BAZ2B-H3K14Ac peptide displacement; also: % is scaled to controls: 0 for no effect and ±100 for the full control effect; nearly all actives have a fitted effect of over 60% in size
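Protein-peptide AlphaScreen: BAZ2B 50 nM, b-H3K14Ac 50 nM, 1x PBS pH 7.4 + 0.01% Tween-20. Preincubation 30 min RT; cpd 30 min RT (top 110 uM); beads 20 min RT, light-protected.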
HP1b binding inh – inhibitors of HP1-beta chromodomain binding to methylated histone tails; 390,000 tested, 0.56% active; AlphaScreen HP1-beta / biotin-H3K9me3 peptide binding; Potency, µM (highest dose often 114 µM), for inactives: top-dose activity change, negative = inhibition, most hits filed as inhibitors; P83916; also: nearly all actives have a fitted effect of over 70% in size
Target sequence (P83916 whole entry, looked up): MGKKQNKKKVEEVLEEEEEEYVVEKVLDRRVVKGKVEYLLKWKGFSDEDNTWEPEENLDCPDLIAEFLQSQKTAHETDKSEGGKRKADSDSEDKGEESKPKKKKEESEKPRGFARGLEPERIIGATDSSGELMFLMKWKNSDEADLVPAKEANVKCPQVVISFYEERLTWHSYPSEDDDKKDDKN
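Compound inhibition of the preformed complex between 50 nM HP1-beta and 50 nM biotinylated H3K9me3 peptide was read by AlphaScreen. Buffer was PBS pH 7.4 with 0.01% Tween-20. Incubations ran 30 min at room temperature, with 10 ug/mL donor/acceptor beads.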
JMJD2A Tudor inh – blocks the human JMJD2A Tudor domain; AlphaScreen JMJD2A-Tudor / H3K4me3 peptide binding; Potency, µM (titrated, usually from 114 µM), inactives show at the highest dose activity change, negative = inhibition, most hits filed as inhibitors; 390,000 tested, 4.4% active; AID 504339; also: % is scaled to controls: 0 for no effect and ±100 for the full control effect; nearly all actives have a fitted effect of over 50% in size
VDR inh – blocks the human vitamin D receptor; VDR-SRC2-3 peptide fluorescence polarization, 2 h; P11473; 400,000 tested, 0.93% active; AID 504847; Potency, µM, for the others: max response, negative = inhibition, usual class: inhibitors; also: % is scaled to controls: 0 for no effect and ±100 for the full control effect
Target sequence (P11473 whole entry, looked up): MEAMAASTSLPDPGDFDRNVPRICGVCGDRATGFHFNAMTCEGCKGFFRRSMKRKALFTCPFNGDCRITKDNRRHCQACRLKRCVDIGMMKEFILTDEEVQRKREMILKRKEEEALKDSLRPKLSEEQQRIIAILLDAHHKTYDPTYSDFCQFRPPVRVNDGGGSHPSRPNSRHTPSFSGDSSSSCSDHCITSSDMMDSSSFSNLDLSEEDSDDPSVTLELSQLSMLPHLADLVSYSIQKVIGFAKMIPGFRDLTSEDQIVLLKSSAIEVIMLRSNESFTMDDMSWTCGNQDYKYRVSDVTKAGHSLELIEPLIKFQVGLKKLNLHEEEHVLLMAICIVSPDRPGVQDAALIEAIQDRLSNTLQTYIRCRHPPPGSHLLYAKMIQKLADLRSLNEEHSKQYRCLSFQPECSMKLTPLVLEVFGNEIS
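The screen uses fluorescence polarization to detect compounds that interfere with recruitment of the SRC2-3 coactivator peptide to VDR; plates are read after 2 h at room temperature.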
L3MBTL1 inh – blocks human L3MBTL1 | Potency, µM (titrated, usually from 57.1 µM), for the others: at the highest dose activity, negative = inhibition, actives largely listed as inhibitors | 230,000 tested, 0.66% active | AlphaScreen L3MBTL1–H3K9me1 peptide binding | Q9Y468; also: % is scaled to controls: 0 for no effect and ±100 for the full control effect; nearly all actives have a fitted effect of over 60% in size
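First, the protein-peptide complex forms for 30 min at room temperature (L3MBTL1 50 nM, biotinylated H3K9me1 peptide 75 nM). Next, compounds are pin-transferred and incubated 30 min. Finally, AlphaScreen beads are added and read after 30 min.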
* marks the source's active call; other numbers are inactive results; u = inconclusive; x = no result given; [ ] = dose if it differs, or a comment. A selection: hits, their analogues and other compounds. The true share with any hit is near 6.9%. Calls follow the shape of the dose curve; as a rule, active = well fitted curve in the direction sought with a large enough effect; inconclusive = small, poorly fitted or top-dose-only effect, or another doubt; inactive = no such curve, though single readings can be large; an effect the other way counts as inactive or inconclusive. Potency is read from the fitted curve at half-maximal effect.

SMILES	PLK1 PBD inh	BAZ2B inh	HP1b binding inh	JMJD2A Tudor inh	VDR inh	L3MBTL1 inh
O=C(NC(=S)N1CCN(C(c2ccccc2)c2ccccc2)CC1)c1ccc(S(=O)(=O)N2CCOCC2)cc1	-3.6%	-37.7%	13.5%	-25.0%	-12.9%	-11.5%
O=C(Nc1ccc(Br)cc1F)N1CCC(CN2CCc3ccccc3C2)CC1	x	0.3%	26.9%	-3.6%	-2.0%	x
CCCCCCCCCCCCCCC[C@@H](O)[C@H](CO)NC(C)=O	x	x	x	x	0.8%	x
O=C(N/N=C/c1ccncc1)C12CC3CC(CC(C3)C1)C2	37.7µM*	-2.7%	4.7%	-33.8%	-14.9%	16.9%
CC(Oc1ccccc1)C(=O)Nc1nc(-c2ccccn2)cs1 (stereo not drawn)	-24.6%	39.8µM*	15.9%	20µM*	7.2%	u
Oc1cccc(CN2CCCCC2)c1	-4.5%	8.1%	18.7%	-5.9%	-5.3%	-4.8%
Cc1ccsc1/C=N/n1c(-c2ccco2)n[nH]c1=S	-22.9%	-21.5%[57.1 µM]	-10.4%	7.08µM*	6.7%	-3.4%
COc1cc(/C=C2\C(=N)N3N=C(S(C)(=O)=O)SC3=NC2=O)ccc1OC(=O)c1ccco1	u	50.1µM*	-11.8%[57 µM]	u	79.4µM*	x
Cn1c(=O)n(CCOc2ccc(Cl)cc2Cl)c2ccccc21	-3.2%	6.5%	14.1%	-6.9%	-4.5%	x
CN(C)C(=O)c1ccc(-c2nc(Nc3ccccc3)c3ccccc3n2)cc1	x	x	x	x	39.8µM*	x
COc1cccc(NC(=O)CSc2nc3ccc(NC(=O)c4cccs4)cc3s2)c1	x	-15.1%	64.0%	-1.7%	20.5%	x
FC(F)(F)c1ccccc1NC(=S)Nn1cnnc1	9.47µM*	-17.3%	u	-29.4%	u	x
COC(=O)c1ccccc1S(=O)(=O)C(C)(C)C	23.8µM*	-3.4%	u	u	u	6.3%
COc1ccc2c(CC(=O)OCC(=O)N3CCc4ccccc43)coc2c1	26.7µM*	0.8%	-23.5%	u	u	x
Cc1cc(C(=O)COC(=O)CCc2nc3ccccc3s2)c(C)n1C	-3.2%	50.1µM*	-11.8%	u	20.7%	-6.8%
COc1ccc(NS(=O)(=O)c2cc(N)ccc2N2CCCCC2)cc1	-7.3%	u	-0.7%	u	-1.9%	-7.9%
Cc1ccc2c(c1)C(=O)C(=O)N2CCOc1ccccc1	-13.5%	u	u	u	79.4µM*	-25.1%
Cc1ccc(-c2nc(NCc3ccco3)c3ccccc3n2)cc1	-5.0%	-29.8%	-6.3%	-32.4%	4.9%	5.2%
CCN(CC(=O)NCc1ccc(F)cc1)C(=O)C1CCN(S(=O)(=O)c2ccc(C(C)C)cc2)CC1	-9.5%	8.6%	7.7%	-10.3%	3.8%	-1.7%
O=C(O)CCN1C(=O)c2ccc(NC(=O)CSc3ccccc3)cc2C1=O	26.7µM*	0.4%	u	-27.0%[57.1 µM]	u	-4.0%
Cc1cccc(C)c1NC(=O)C1(N(Cc2ccco2)C(=O)CC2NC(=O)NC2=O)CCCCC1 (stereo not drawn)	-16.9%	4.3%	51.9%	-6.1%	-15.2%	x
O=C(Nc1ccc(N2CCCC2)cc1)c1cc(Br)ccc1Cl	-1.4%	-34.3%	5.1%	u	-18.9%	-11.4%
COc1ccccc1CN(Cc1cc2cc3c(cc2[nH]c1=O)OCCO3)Cc1nnnn1Cc1ccco1	u	u	-25.2%	35.5µM*	u	-6.8%
Cc1cc(=O)[nH]c(N/N=C/c2cccs2)n1	-12.7%	2.1%	28.4%	u	11.1%	15.2%
Cc1ccc2c(c1)sc1nc(=O)ccn12	15µM*	-7.5%	16.5%	u	-27.2%	1.7%
SMILES	PLK1 PBD inh	BAZ2B inh	HP1b binding inh	JMJD2A Tudor inh	VDR inh	L3MBTL1 inh
CC(CNC(=O)c1cncc(O)c1)NC(=O)c1cncc(O)c1 (stereo not drawn)	-5.9%	u	9.0%	50.1µM*	-0.4%	-6.8%
CCOC(=O)/C=C/C(=O)OCC(=O)Nc1c(Cl)cccc1Cl	-27.4%	2.3%	37.0%	-10.6%	u	24.3%
O=c1c(C(c2ccccc2)c2c(O)sc3ccccc3c2=O)c(O)sc2ccccc12	-19.6%	28.2µM*	22.1%	-8.7%	4.0%	x
CC(C)OC(=O)c1cc(=O)[nH]c2ccccc12	1.2%	3.3%	15.5%	-13.8%	9.2%	-1.1%
CC(=O)N1CCc2cc(Br)cc(S(=O)(=O)N3CCC(C)CC3)c21	x	-1.0%	38.7%	-7.5%	-7.3%	x
CC(NCC1(N2CCOCC2)CCCCC1)C(=O)Nc1ccc(Cl)cc1Cl (stereo not drawn)	-2.1%	50.1µM*	2.3%	-14.8%	-9.2%	x
COc1ccc(S(=O)(=O)N2CCOCC2)cc1NC(=O)CSc1nc(C)c(C)c(C)n1	u	x	30.6%	-25.5%	-20.2%	7.7%
CCOC(=O)C1CCN(Cc2ccc(F)c(F)c2)CC1	-7.9%	u	u	5.62µM*	19.4%	x
O=c1/c(=C/c2ccco2)sc2nc(-c3ccccc3Br)nn12	u	44.7µM*	8.91µM*	50.1µM*	10.5%	u
CCOC(=O)C(C(=O)OCC)C(Nc1ccc(Br)cc1)c1ccccc1 (stereo not drawn)	-7.1%	22.1%	116.9%	30.6%	79.4µM*	0.1%
COc1cccc(Nc2nc(Nc3ccc(Cl)c(C(=O)O)c3)nc(C)c2[N+](=O)[O-])c1	-25.1%	50.1µM*	-5.4%	u	1.1%	-2.0%
O=C(Nc1ccc2c(c1)OCCO2)c1coc2ccccc2c1=O	12.1%	9.3%	62.0%	28.2µM*	-10.5%	10.4%
CN1CCC(N(C)CC(O)c2ccccc2)CC1 (stereo not drawn)	-6.8%	50.1µM*	-7.9%	3.55µM*	-12.8%	-4.6%
CCCCc1ccc(/C=C2\C(=O)c3ccccc3C(O)=C2C(=O)OCC)cc1	x	22.4µM*	x	x	x	-20.3%
S=C(NN=C1CCCCCC1)Nc1ccc(Cl)cc1	-7.1%	-2.1%	-18.0%	100µM*	27.9%	x
Cc1cc(C)cc(-n2ccnc2SCC(=O)Nc2ccc(C)cc2C)c1	x	31.6µM*	-10.6%[57 µM]	39.8µM*	-6.8%	x
CCN(CC)C(=O)CN1CCN(c2ncccn2)CC1	1.1%	25.1µM*	u	4.47µM*	15.2%	3.1%
Cc1cccc(/C=N/N2CCN(c3ccccc3)CC2)c1	-9.2%	u	-19.1%	u	-14.2%	-10.3%
CC1CC=CC2C1C(=O)N(Cc1ccccc1)C2c1ccc2ccccc2c1C=Cc1ccccc1 (stereo not drawn)	x	x	28.6%	-15.2%	-5.3%	x
COc1ccccc1N1CCN(Cc2cc(=O)oc3cc(C)ccc23)CC1	-13.4%	x	x	x	x	x
Nc1nc2c(ncn2[C@@H]2O[C@H](COP(=O)(O)OP(=O)(O)O)[C@@H](O)[C@H]2O)c(=O)[nH]1	x	x	x	x	-3.9%	x
O=C(CSc1nc2c([nH]c3ccccc32)c(=O)n1-c1ccccc1)N1CCCC1	x	u	12.8%[57 µM]	-15.5%	8.5%	x
S=C(NCCCCN(Cc1ccc(Cl)cc1)c1ccc(Br)cn1)NCCCc1cnc[nH]1	x	x	25.1µM*	44.7µM*	-10.7%	x
